Measured values as given in PubChem BioAssay (EPA / NIEHS).
Where “and” joins values, the source holds several entries; their conditions need not be identical. Equal values may be shown once. Results filed as inconclusive are left out. Calls of active or inactive are those of the source. Rule for the calls, unless noted: active = hit-call score of the fitted dose curve at least 0.9, where 1 is the maximum; inactive = score below 0.9.

Key:
[1] = read-out: Intercellular Adhesion Molecule 1 (ICAM1), ICAM1 (gene 3383); experiment: BSK_3C_ICAM1: BioMAP Diversity Plus: 3C Assay for Intercellular Adhesion Molecule 1 (ICAM1) Biomarker Activity (AID 2283003); conditions: primary human endothelial cells (HUVEC); actives raise or lower the signal
Procedure, shortened: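 ELISA read-out of ICAM-1; HUVEC (primary human), 3C system, 24 h post-dosing; bidirectional fit vs DMSO baseline.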

[2] = target: human Retinoic Acid Receptor beta (RARb), RARB (gene 5915) (UniProt P10826); experiment: ATG_RARb_TRANS: Attagene TRANS-FACTORIAL HepG2 Assay for human Retinoic Acid Receptor beta (AID 2283004; active = hit-call score of the fitted dose curve at least 0.9, where 1 is the maximum)
Sequence of human Retinoic Acid Receptor beta (RARb), RARB (gene 5915) (P10826 whole entry, looked up, the tested form may be a part): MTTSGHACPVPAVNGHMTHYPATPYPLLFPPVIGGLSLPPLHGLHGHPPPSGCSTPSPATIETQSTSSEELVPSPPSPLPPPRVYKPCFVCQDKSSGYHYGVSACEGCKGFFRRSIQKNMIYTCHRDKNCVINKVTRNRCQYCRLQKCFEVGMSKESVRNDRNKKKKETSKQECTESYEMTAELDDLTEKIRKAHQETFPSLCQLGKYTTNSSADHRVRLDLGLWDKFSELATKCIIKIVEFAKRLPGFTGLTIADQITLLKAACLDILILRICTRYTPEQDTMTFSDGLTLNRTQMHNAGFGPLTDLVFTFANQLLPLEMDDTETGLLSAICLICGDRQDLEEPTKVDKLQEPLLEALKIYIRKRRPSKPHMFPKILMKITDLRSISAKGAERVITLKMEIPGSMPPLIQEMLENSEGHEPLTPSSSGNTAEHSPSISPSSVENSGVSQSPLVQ
Procedure, shortened: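 Readout is reporter mRNA induction: RNA reverse-transcribed, PCR-amplified, FAM-labelled, HpaI-cut and resolved by capillary electrophoresis. Transiently transfected HepG2 cells carrying exogenous NR–Gal4 chimeras were dosed for 24 h; activity fitted upward relative to DMSO.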

[3] = target: Retinoic acid receptor alpha (Homo sapiens) (UniProt P10276); experiment: ATG_RARa_TRANS: Attagene TRANS-FACTORIAL HepG2 Assay for human Retinoic Acid Receptor alpha (RARa) (AID 2283005; active = hit-call score of the fitted dose curve at least 0.9, where 1 is the maximum;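 for AC50: potency for increased reporter signal meaning RARa activation over DMSO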)
Sequence of Retinoic acid receptor alpha (Homo sapiens) (P10276 whole entry, looked up, the tested form may be a part): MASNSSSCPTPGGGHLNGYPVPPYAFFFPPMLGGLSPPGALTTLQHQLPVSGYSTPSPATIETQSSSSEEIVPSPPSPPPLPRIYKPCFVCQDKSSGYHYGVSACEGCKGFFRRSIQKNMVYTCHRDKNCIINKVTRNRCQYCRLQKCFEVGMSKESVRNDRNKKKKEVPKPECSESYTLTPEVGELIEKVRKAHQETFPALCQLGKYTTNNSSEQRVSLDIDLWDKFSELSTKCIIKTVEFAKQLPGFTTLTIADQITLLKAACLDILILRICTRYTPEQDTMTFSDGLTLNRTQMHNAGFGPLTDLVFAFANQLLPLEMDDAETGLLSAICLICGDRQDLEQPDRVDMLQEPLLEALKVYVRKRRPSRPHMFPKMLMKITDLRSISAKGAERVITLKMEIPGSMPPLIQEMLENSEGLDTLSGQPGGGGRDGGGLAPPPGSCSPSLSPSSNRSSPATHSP
Procedure, shortened: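 HepG2 transiently transfected with multiplex GAL4-UAS reporter units including a human RARa–GAL4 chimera; 24 h compound exposure. Reporter mRNA quantified by RT-PCR, 6-FAM labeling and capillary electrophoresis; gain of signal versus DMSO.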

[4] = BSK_3C_Proliferation: Cell Proliferation Assessment in the BioMAP Diversity Plus: 3C Assay (AID 2283006); conditions: primary human endothelial cells (HUVEC);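 for AC50: potency may reflect either rise or fall in cell number versus DMSO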
Procedure, shortened: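 HUVEC, sub-confluent; 48 h chemical exposure; 10% TCA fix, 0.1% SRB stain, A560 total protein. Gain or loss of signal fitted both directions vs DMSO control.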

[5] = target: Peroxisome proliferator-activated receptor gamma (Homo sapiens) (UniProt P37231); experiment: ATG_PPARg_TRANS: Attagene TRANS-FACTORIAL HepG2 Assay for human Peroxisome Proliferator-activated Receptor-gamma (PPARg) (AID 2283007; active = hit-call score of the fitted dose curve at least 0.9, where 1 is the maximum)
Sequence of Peroxisome proliferator-activated receptor gamma (Homo sapiens) (P37231 whole entry, looked up, the tested form may be a part): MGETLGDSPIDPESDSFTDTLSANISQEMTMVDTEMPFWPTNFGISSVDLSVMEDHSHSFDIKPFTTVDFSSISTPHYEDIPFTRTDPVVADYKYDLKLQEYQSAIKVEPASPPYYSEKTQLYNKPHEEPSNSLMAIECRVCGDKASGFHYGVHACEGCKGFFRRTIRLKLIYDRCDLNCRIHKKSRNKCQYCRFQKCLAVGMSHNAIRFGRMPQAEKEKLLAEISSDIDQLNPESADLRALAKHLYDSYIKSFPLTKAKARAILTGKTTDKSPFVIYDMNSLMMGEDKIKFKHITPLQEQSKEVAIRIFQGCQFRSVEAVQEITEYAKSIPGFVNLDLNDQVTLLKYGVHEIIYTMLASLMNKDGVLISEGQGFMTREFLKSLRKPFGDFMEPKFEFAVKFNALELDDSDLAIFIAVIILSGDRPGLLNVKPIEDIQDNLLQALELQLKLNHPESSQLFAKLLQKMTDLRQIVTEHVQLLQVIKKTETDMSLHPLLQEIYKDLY
Procedure, shortened: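 After 24 h of chemical exposure, transfected HepG2 cells carrying PPARγ-Gal4 chimera reporter constructs are lysed for RNA. Reporter transcripts are measured by RT-PCR and capillary electrophoresis with fluorescent labelling, and gain of signal is fitted versus DMSO.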

[6] = target: Nuclear receptor subfamily 1 group I member 2 (Homo sapiens) (UniProt O75469); experiment: ATG_PXR_TRANS: Attagene TRANS-FACTORIAL HepG2 Assay for human Pregnane X Receptor (PXR) (AID 2283008; active = hit-call score of the fitted dose curve at least 0.9, where 1 is the maximum)
Sequence of Nuclear receptor subfamily 1 group I member 2 (Homo sapiens) (O75469 whole entry, looked up, the tested form may be a part): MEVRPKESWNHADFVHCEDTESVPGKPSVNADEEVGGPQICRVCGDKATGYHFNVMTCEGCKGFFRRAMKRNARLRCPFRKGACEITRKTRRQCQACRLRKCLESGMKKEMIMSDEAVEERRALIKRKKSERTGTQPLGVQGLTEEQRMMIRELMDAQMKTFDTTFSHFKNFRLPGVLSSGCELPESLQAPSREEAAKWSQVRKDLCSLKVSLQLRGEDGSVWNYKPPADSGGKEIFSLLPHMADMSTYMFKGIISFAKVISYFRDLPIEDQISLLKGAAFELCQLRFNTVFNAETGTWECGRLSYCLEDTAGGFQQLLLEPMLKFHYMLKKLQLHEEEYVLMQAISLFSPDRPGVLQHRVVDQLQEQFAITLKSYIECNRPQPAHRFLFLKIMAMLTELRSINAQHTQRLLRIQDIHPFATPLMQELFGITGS
Procedure, shortened: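 Multiplexed TRANS reporter panel in HepG2; this component tracks PXR-Gal4-driven reporter mRNA after 24 h dosing, measured by RT-PCR with capillary electrophoresis fluorescence, fitted against DMSO.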

[7] = target: human Retinoic Acid Receptor gamma (RARg), RARG (gene 5916) (UniProt P13631); experiment: ATG_RARg_TRANS: Attagene TRANS-FACTORIAL HepG2 Assay for human Retinoic Acid Receptor gamma (RARg) (AID 2283009; active = hit-call score of the fitted dose curve at least 0.9, where 1 is the maximum;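 for AC50: AC50 is for reporter induction above DMSO meaning RARg activation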)
Sequence of human Retinoic Acid Receptor gamma (RARg), RARG (gene 5916) (P13631 whole entry, looked up, the tested form may be a part): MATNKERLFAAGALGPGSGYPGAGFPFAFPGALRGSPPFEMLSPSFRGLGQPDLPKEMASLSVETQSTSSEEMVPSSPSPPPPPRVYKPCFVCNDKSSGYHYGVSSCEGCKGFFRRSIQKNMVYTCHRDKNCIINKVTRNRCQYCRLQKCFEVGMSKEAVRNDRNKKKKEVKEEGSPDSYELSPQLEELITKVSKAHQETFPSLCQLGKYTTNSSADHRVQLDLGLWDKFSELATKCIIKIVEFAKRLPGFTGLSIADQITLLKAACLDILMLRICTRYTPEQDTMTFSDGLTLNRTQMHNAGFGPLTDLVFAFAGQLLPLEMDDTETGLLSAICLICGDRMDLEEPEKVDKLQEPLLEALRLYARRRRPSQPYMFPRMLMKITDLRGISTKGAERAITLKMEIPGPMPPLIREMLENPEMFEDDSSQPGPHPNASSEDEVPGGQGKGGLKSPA
Procedure, shortened: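 Readout: reporter transcript levels via RT-PCR, 6-FAM primer-extension labelling, HpaI digestion and capillary electrophoresis. Cells: HepG2 carrying transfected RARg-GAL4 chimera plus UAS reporter set. Dosing 24 h; DMSO negative control.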

[8] = target: Retinoic acid receptor RXR-alpha (Homo sapiens) (UniProt P19793); experiment: ATG_RXRa_TRANS: Attagene TRANS-FACTORIAL HepG2 Assay for human Retinoid X Receptor alpha (RXRa) (AID 2283012; active = hit-call score of the fitted dose curve at least 0.9, where 1 is the maximum)
Sequence of Retinoic acid receptor RXR-alpha (Homo sapiens) (P19793 whole entry, looked up, the tested form may be a part): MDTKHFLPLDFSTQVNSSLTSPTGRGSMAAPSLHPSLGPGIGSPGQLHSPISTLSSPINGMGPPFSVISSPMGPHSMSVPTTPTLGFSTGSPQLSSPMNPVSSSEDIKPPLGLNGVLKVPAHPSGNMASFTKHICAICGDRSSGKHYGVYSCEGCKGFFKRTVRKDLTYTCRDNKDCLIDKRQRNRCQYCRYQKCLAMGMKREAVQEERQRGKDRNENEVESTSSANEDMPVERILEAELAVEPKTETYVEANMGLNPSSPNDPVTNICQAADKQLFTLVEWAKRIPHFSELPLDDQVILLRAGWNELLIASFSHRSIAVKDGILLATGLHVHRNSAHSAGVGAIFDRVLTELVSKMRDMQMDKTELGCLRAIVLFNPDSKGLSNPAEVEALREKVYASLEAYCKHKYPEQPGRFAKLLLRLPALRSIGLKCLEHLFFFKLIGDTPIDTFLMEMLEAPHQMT
Procedure, shortened: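 Read-out: fluorescent reporter-transcript fragments quantified by capillary electrophoresis after RT-PCR. Transiently transfected HepG2 cells carrying GAL4-UAS reporters and NR-GAL4 chimeras were exposed to chemical for 24 h; activity scored as increase over DMSO.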

[9] = target: human Retinoid X Receptor beta (RXRb), RXRB (gene 6257) (UniProt P28702); experiment: ATG_RXRb_TRANS: Attagene TRANS-FACTORIAL HepG2 Assay for human Retinoid X Receptor beta (RXRb) (AID 2283013; active = hit-call score of the fitted dose curve at least 0.9, where 1 is the maximum)
Sequence of human Retinoid X Receptor beta (RXRb), RXRB (gene 6257) (P28702 whole entry, looked up, the tested form may be a part): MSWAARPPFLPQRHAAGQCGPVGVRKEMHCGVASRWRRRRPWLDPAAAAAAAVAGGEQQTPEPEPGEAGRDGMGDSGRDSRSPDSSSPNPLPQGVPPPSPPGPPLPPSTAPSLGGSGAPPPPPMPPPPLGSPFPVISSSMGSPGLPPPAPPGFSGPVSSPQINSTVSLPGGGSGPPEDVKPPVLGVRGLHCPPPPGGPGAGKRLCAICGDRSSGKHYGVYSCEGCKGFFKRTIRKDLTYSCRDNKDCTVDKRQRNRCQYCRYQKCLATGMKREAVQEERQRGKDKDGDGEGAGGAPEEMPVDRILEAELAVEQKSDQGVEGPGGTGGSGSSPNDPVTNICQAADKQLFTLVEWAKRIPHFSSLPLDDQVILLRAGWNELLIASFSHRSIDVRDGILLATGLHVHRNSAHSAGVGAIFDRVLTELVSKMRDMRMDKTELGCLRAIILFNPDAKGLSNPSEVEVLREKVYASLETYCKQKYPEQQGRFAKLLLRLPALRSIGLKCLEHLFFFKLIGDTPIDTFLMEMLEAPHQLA
Procedure, shortened: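 Read-out: reporter mRNA induction via RT-PCR plus capillary electrophoresis fluorescence, analysed as signal increase relative to DMSO. Cells were human HepG2, transiently transfected with GAL4-UAS reporter constructs and chimeric receptor-Gal4 fusions, dosed for 24 h.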

[10] = read-out: E-selectin (Homo sapiens) (UniProt P16581); experiment: BSK_3C_Eselectin: BioMAP Diversity Plus: 3C Assay for Eselectin Biomarker Activity (AID 2283015); conditions: primary human endothelial cells (HUVEC); actives raise or lower the signal;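 note: cell surface E-selectin protein quantified by ELISA 24 h after dosing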
Procedure, shortened: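 HUVEC, 3C stimulation; compound exposure 24 h; E-selectin by ELISA; gain- or loss-of-signal fitted bidirectionally vs DMSO baseline.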

[11] = read-out: Interleukin-1 alpha (IL1a), IL1A (gene 3552); experiment: BSK_BE3C_IL1a: BioMAP Diversity Plus: BE3C Assay for Interleukin-1 alpha (IL1a) Biomarker Activity (AID 2283016); conditions: primary human bronchial epithelial cells; actives raise or lower the signal
Procedure, shortened: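 ELISA read-out of IL-1a from human lung bronchial epithelial primary cells, 24 h post-dose. Gain or loss of signal fitted relative to DMSO negative control.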

[12] = read-out: Human Leukocyte Antigen - DR isotype (HLADR), HLA-DRA (gene 3122); experiment: BSK_3C_HLADR: BioMAP Diversity Plus: 3C Assay for Human Leukocyte Antigen - DR isotype (HLADR) Biomarker Activity (AID 2283019); conditions: primary human endothelial cells (HUVEC); actives raise or lower the signal
Procedure, shortened: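 HUVEC, 3C stimulation, 24 h post-dose; HLA-DR by ELISA; bidirectional curve fit vs DMSO baseline; gain or loss of signal scored.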

[13] = read-out: Interleukin-8 (IL8), CXCL8 (gene 3576); experiment: BSK_3C_IL8: BioMAP Diversity Plus: 3C Assay for Interleukin-8 (IL8) Biomarker Activity (AID 2283020); conditions: primary human endothelial cells (HUVEC); actives raise or lower the signal
Procedure, shortened: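 HUVEC, 3C stimulation; 24 h compound exposure; IL-8 read by ELISA; gain or loss of signal fitted relative to DMSO control.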

[14] = read-out: Monokine induced gamma interferon (MIG), CXCL9 (gene 4283); experiment: BSK_3C_MIG: BioMAP Diversity Plus: 3C Assay for Monokine induced gamma interferon (MIG) Biomarker Activity (AID 2283021); conditions: primary human endothelial cells (HUVEC); actives raise or lower the signal
Procedure, shortened: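 HUVEC, 3C system; 24 h chemical exposure; MIG by ELISA; bidirectional fit vs DMSO baseline.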

[15] = target: human Vitamin D Receptor (VDR), VDR (gene 7421) (UniProt P11473); experiment: ATG_VDR_TRANS: Attagene TRANS-FACTORIAL HepG2 Assay for human Vitamin D Receptor (VDR) (AID 2283022; active = hit-call score of the fitted dose curve at least 0.9, where 1 is the maximum)
Sequence of human Vitamin D Receptor (VDR), VDR (gene 7421) (P11473 whole entry, looked up, the tested form may be a part): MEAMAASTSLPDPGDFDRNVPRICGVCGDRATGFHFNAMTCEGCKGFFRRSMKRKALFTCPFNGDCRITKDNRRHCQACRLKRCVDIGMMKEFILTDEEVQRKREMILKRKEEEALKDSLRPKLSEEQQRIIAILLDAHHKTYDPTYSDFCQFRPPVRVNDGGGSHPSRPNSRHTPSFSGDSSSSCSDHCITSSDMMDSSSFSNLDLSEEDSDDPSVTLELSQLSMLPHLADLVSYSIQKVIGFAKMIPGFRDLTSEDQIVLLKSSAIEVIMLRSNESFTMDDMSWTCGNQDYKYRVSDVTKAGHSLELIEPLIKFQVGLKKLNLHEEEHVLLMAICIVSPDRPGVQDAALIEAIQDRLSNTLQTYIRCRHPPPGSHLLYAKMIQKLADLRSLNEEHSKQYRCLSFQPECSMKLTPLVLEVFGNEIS
Procedure, shortened: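 RT-PCR/capillary electrophoresis read-out of reporter mRNA induction in transiently transfected HepG2; 24 h dosing; chimeric NR-Gal4 (TRANS format); gain-of-signal fit against DMSO baseline.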

[16] = target: human RAR-related Orphan Receptor gamma (RORg), RORC (gene 6097) (UniProt P51449); experiment: ATG_RORg_TRANS: Attagene TRANS-FACTORIAL HepG2 Assay for human RAR-related Orphan Receptor gamma (RORg) (AID 2283011; active = hit-call score of the fitted dose curve at least 0.9, where 1 is the maximum)
Sequence of human RAR-related Orphan Receptor gamma (RORg), RORC (gene 6097) (P51449 whole entry, looked up, the tested form may be a part): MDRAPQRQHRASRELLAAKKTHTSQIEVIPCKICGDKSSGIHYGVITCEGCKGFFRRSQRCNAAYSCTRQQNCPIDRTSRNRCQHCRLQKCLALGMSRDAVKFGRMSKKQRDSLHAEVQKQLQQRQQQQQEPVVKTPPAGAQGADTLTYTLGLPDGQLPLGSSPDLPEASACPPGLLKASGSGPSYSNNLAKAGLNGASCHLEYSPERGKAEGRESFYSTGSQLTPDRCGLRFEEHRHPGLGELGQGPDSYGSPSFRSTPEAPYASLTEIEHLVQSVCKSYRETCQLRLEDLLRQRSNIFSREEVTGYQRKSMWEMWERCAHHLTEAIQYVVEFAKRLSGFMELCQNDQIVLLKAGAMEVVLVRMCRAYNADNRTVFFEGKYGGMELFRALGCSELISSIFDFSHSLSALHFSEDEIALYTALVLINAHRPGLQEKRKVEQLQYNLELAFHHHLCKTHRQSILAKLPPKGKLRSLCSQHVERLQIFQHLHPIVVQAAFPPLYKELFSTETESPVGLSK
Procedure, shortened: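 Transient MRTU transfection of HepG2 (TRANS format, exogenous NR-Gal4 chimera). 24 h dosing. Total RNA → oligo(dT) RT → PCR → 6-FAM labelling → HpaI cut → CE. Gain vs DMSO.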

[17] = read-out: Monocyte Chemoattractant Protein-1 (MCP1), CCL2 (gene 6347); experiment: BSK_3C_MCP1: BioMAP Diversity Plus: 3C Assay for Monocyte Chemoattractant Protein-1 (MCP1) Biomarker Activity (AID 2283017); conditions: primary human endothelial cells (HUVEC); actives raise or lower the signal
Procedure, shortened: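 HUVEC, 3C system; 24 h chemical exposure; MCP-1 by ELISA; bidirectional curve fit vs DMSO baseline.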

[18] = read-out: Monocyte Chemoattractant Protein-1 (MCP1), CCL2 (gene 6347); experiment: BSK_4H_MCP1: BioMAP Diversity Plus: 4H Assay for Monocyte Chemoattractant Protein-1 (MCP1) Biomarker Activity (AID 2283018); conditions: primary human endothelial cells (HUVEC); actives raise or lower the signal
Procedure, shortened: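 HUVEC primary cells, 24 h post-dose, MCP-1 by ELISA. Gain or loss of signal fitted bidirectionally vs DMSO baseline. Cytotoxicity: SRB stain (0.1% after 10% TCA fixation), read 560 nm, parallel cultures.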

[19] = target: human Thyroid Receptor alpha (THRa1), THRA (gene 7067) (UniProt P10827); experiment: ATG_THRa1_TRANS: Attagene TRANS-FACTORIAL HepG2 Assay for human Thyroid Receptor alpha (THRa1) (AID 2283014; active = hit-call score of the fitted dose curve at least 0.9, where 1 is the maximum)
Procedure, shortened: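 Transient HepG2 transfection, NR-Gal4 chimera driving GAL4-UAS reporters; 24 h compound exposure; total RNA, oligo(dT) RT, PCR, fluorescent primer extension, capillary electrophoresis. Upward direction vs DMSO control.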

[20] = target: human RAR-related Orphan Receptor beta (RORb), RORB (gene 6096) (UniProt Q92753); experiment: ATG_RORb_TRANS: Attagene TRANS-FACTORIAL HepG2 Assay for human RAR-related Orphan Receptor beta (RORb) (AID 2283010; active = hit-call score of the fitted dose curve at least 0.9, where 1 is the maximum)
Procedure, shortened: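 HepG2, transient MRTU transfection (GAL4-UAS reporters, exogenous NR-Gal4 chimeras); 24 h compound exposure; total RNA → RT-PCR → 6-FAM primer extension → HpaI digest → CE fluorescence. Positive direction vs DMSO baseline.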

Measured: AC50

Sequence of E-selectin (Homo sapiens) (P16581 whole entry, looked up): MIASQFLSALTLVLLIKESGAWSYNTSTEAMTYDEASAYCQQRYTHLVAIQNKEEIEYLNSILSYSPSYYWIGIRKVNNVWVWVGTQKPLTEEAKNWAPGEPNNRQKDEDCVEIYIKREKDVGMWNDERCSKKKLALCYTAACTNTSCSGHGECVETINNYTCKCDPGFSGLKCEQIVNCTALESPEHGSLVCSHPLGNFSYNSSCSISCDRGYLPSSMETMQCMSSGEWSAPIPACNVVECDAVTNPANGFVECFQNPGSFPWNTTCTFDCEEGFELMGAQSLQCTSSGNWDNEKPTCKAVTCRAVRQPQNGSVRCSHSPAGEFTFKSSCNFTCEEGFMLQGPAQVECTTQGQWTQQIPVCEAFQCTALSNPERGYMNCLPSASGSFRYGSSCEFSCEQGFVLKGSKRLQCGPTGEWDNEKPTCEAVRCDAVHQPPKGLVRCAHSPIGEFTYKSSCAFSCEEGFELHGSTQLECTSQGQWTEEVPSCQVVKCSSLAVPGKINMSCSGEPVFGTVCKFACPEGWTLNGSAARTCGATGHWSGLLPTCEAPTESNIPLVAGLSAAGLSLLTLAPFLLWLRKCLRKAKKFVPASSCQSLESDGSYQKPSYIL

C=CCCCCCCCCC(=O)O
active: [5] 69.1 µM | [9] 74.8 µM
not listed: [16] | [17] | [18] | [19] | [20]
inactive: all other assays above

Clc1nc(Cl)c(Cl)c(Cl)c1Cl
active: [4] 20 µM | [5] 3.02 µM | [11] 29.2 µM | [12] 31.2 µM | [13] 14.2 µM
not listed: [3] | [6] | [8] | [18] | [19] | [20]
inactive: all other assays above

CC(C)CCCCCCCOC(=O)CCCCC(=O)OCCCCCCCC(C)C
active: [3] 28.8 µM | [9] 100 µM
not listed: [5] | [6] | [8] | [19] | [20]
inactive: all other assays above

CN(C)c1ccc(Cc2ccc(N(C)C)cc2)cc1
active: [4] 13.4 µM | [5] 23.1 µM | [12] 31.8 µM | [13] 20 µM
not listed: [3] | [9] | [16] | [20]
inactive: all other assays above

Cc1c(-c2cccnc2)c2ccccc2n1CCCCC(=O)O
active: [4] 17.4 µM | [5] 22.4 µM
not listed: [8] | [15] | [17] | [19] | [20]
inactive: all other assays above

C1=CCCC=CCCC=CCC1
active: [6] 56.5 µM | [7] 26.9 µM | [9] 63.5 µM
not listed: [5] | [15] | [16] | [18] | [19] | [20]
inactive: all other assays above

Cn1cnc([N+](=O)[O-])c1Sc1ncnc2nc[nH]c12
active: [4] 6.59 µM and 2.94 µM and 9.77 µM | [5] 39.9 µM | [6] 29.8 µM | [7] 26.1 µM | [19] 27.2 µM
not listed: [15] | [16] | [17]
inactive: all other assays above
